Activity change, negative = inhibition data for 56 molecules are collected here from PubChem BioAssay AID1259400 (National Center for Advancing Translational Sciences (NCATS), 2018).

Hit rate of the full screen: of about 350,000 compounds, about 2,100 (0.6%) were called active. Not shown: some 1% with an inconclusive outcome. The sample holds actives, similar compounds and a random draw of the others, so the mix is not that of the screen. A number with no mark means an inactive call.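 How the source made its calls: active means activity change of -60% or lower, but not beyond a set lower limit; inconclusive means change between -60% and -40%, or beyond the set limit; inactive means change above -40%.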
On the % scale 0 is the no-effect control and ±100 the full control effect.

For the assay, the target named is Relaxin receptor 1 (Homo sapiens) (UniProt Q9HBX9). The assay is described as follows: qHTS Assay for Antagonists of the Relaxin Receptor RXFP1. The conditions noted are these: HEK293-RXFP1, relaxin-stimulated cAMP HTRF, 30 min; at 57.5 µM; hits give low values. From the text: The relaxin hormone is involved in the variety of biological functions in normal tissues and diseases. The role of relaxin is well-established in female reproduction and parturition, mammary gland and endometrial development, maintenance of myometrial quiescence during pregnancy. Relaxin signaling through its G protein-coupled receptor (GPCR) RXFP1 results in ECM remodeling through regulation of collagen deposition, cell invasiveness, proliferation and overall tissue homeostasis. […] Recombinant human relaxin (rhRlx) is currently being tested in clinical trials as a protective agent in congestive heart failure, in treating severe preeclampsia, and as an anti-fibrotic agent in various organs. […] Upon relaxin binding RXFP1 activation leads to the activation of adenylate cyclase (AC) via G?s. cAMP will activate PKA, which phosphorylates many signaling proteins. Thus, detection of cAMP increase is an easy and reliable indication of relaxin receptor activation. To screen for antagonists of the relaxin receptor, a HEK293T cell line stably transfected with RXFP1 was used. RXFP1 activation by relaxin in presence of various concentrations of tested compounds was assayed by changes in cAMP levels as detected with a time-resolved fluorescence energy transfer (TR-FRET) cAMP detection kit.
Relaxin receptor 1 (Homo sapiens), sequence (Q9HBX9 whole entry, looked up): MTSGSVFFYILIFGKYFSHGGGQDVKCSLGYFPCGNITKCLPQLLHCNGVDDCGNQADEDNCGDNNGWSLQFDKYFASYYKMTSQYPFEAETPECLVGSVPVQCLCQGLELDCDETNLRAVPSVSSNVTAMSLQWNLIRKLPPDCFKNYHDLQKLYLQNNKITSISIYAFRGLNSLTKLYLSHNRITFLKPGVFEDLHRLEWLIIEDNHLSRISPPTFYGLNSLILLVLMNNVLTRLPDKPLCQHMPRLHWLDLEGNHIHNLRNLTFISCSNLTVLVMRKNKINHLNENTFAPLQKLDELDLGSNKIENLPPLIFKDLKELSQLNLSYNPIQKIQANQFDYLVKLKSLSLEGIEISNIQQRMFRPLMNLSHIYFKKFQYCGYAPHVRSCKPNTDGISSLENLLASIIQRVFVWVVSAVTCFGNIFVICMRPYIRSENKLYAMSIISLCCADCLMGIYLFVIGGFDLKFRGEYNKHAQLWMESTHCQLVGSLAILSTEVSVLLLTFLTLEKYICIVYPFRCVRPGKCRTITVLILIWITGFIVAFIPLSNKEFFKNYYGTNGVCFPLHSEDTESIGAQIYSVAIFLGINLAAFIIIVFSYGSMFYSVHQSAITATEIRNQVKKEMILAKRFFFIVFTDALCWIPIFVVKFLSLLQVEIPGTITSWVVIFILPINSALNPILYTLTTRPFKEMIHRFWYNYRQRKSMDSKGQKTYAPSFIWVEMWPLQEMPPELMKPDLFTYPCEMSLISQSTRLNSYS
For the primary screening, we used HTRF(R) (Homogenous Time-Resolved Fluorescence) cAMP HiRange assay (Cisbio Bioassays, 62AM6PEJ). Presence of cAMP in the cell lysate disrupts binding between the Cryptate-labeled anti-cAMP and d2-labeled cAMP pair, leading to a decrease in TR-FRET signal. The libraries were screened at two doses (57microM and 11microM), followed by a confirmation of the hits at 7-point serial dilution in the range of final concentrations [57microM - 78nM]. Data were normalized to the controls for basal activity (buffer only) and 100% activity (5 nM porcine relaxin). The EC50 values were determined from concentration-response data modeled with the standard Hill equation. NCGC Assay Protocol Summary: HiHEK (Hawaiian HEK293 LGR7 stably transfected with human RXFP1) were grown in the following media: DMEM+10%FBS+Pen/Strep + Geneticin (1mg/ml). For the assay, the cells were seeded in DMEM+Pen/Strep (with no serum & selective antibiotics) at 2,100 cells/ 3microl/well with MultiDrop Combi dispenser (Thermo Scientific, Logan, UT) onto white tissue culture treated solid bottom1536-well plates (Greiner #789173-F) and allowed to attach/recover overnight at 37 degrees C, 5% CO2. Next, 23nl/well of compound solutions in DMSO were transferred into wells with a pintool (Kalypsis, San Diego, CA). […] EC80 (relaxin at 50pM final concentration) was dispensed to the rest of the plate except columns 1&2 which were used as a negative control (EC0, buffer only), 1microl/well also. The cells were stimulated by relaxin in the presence of compounds for 30 minutes at 37 degrees C, 5% CO2. The detection reagents were prepared individually by dilution in Lysis buffer (supplied with the assay kit) just prior to dispensing. 1microl/well of cAMP-d2 and 1microl/well anti-cAMP-Eu3+-Cryptate antibodies were added simultaneously with BioRAPTR FRDtrade mark Workstation (Beckman Coulter). The plates were incubated at ambient temperature for 30 minutes and, then, FRET signal was read on Envision plate reader (PerkinElmer, Waltham, MA), at wavelengths 340nm (excitation), 615nm & 665nm (emission of donor and acceptor channels respectively).
As for `OCC(CO)(CO)NCc1ccc(-c2ccccc2)cc1`, the activity change, negative = inhibition was -7.18%. Consider `CCN1CCN(C(=O)N[C@@H](C(=O)N[C@@H]2C(=O)N3[C@@H]2SC(C)(C)[C@H]3C(=O)O)c2ccccc2)C(=O)C1=O`, for which the activity change, negative = inhibition was -3.73%. `Cc1ccccc1NC(=O)CSC(=O)c1ccccc1`: the activity change, negative = inhibition was -0.348%. The value for `O=c1oc2ccccc2cc1-c1csc(Nc2ccc(O)cc2)n1` was -97% (active).

Consider `CCOC(=O)c1ccc(NC(=O)c2c(NCc3cccc(OC)c3)sc3c2CCC3)cc1`, for which the activity change, negative = inhibition was -35.6%. As for `CSc1ccccc1NC(=O)CCS(=O)(=O)c1nc(-c2cccs2)cc(C(F)(F)F)n1`, the activity change, negative = inhibition was 0.767%.

For `COC(=O)c1ccccc1NC(=O)C(Cc1ccccc1)N1Cc2ccccc2C1=O` (stereo unspecified), the activity change, negative = inhibition is -13.9%. In the case of `COc1ccc(-c2[nH]ncc2/C=N/NC(=O)c2cc(Br)ccc2O)c(OC)c1`, the activity change, negative = inhibition was -30%. As to `COc1ccc(OC)c(CNC(=O)c2c3c(nc4ccccc24)C(=O)N(C2CCCCC2)C3)c1`, the activity change, negative = inhibition is -60.9% (active).

For the molecule `O=S(=O)(NCCS(=O)(=O)N1CCN(c2ccccc2)CC1)c1ccc(F)cc1`, the activity change, negative = inhibition was -74.9% (active). Consider `COc1ccccc1N1CCN(CCCNC(=O)c2cnn(-c3ccccc3Cl)c2C2CCN(C(=O)OC(C)(C)C)CC2)CC1`, for which the activity change, negative = inhibition is -27.8%. With `Cc1cccc(NC(=O)Cn2cc(S(=O)(=O)Cc3ccccc3Cl)c3ccccc32)c1` the figure was -19.7%; with `CC(C)Cn1c(=O)c2ccccc2n2c(CCC(=O)N3CCN(c4cccc(Cl)c4)CC3)nnc12`, -87.5% (active). With `CN1CCN(CCCNC(=O)c2ccc(/C=C3\Oc4ccccc4N(Cc4ccc(Cl)cc4)C3=O)cc2)CC1` the figure was 6.65%; with `C=C(C)COc1ccc(-c2ncncc2-c2ccc(OC)cc2)c(O)c1`, -10.6%. Regarding `CCC(=O)Nc1ccc(C)cc1-c1nc2ccccc2n(Cc2ccccc2)c1=O`, the activity change, negative = inhibition was -2.19%. As for `Cc1ccc(NC(=O)CSc2nc3ccccc3c3nc(CCn4cncc4C)nn23)cc1F`, the activity change, negative = inhibition is -6.58%. Turning to `Cc1cccc(CS(=O)(=O)c2ncc(Cl)c(C(=O)Nc3ccc(F)cc3)n2)c1`, the activity change, negative = inhibition was -95.9% (active). For the molecule `CCOC(=O)c1c(C)oc2nc(C)nc(N(CC(C)C)CC(C)C)c12`, the activity change, negative = inhibition was -27.5%. In the case of `S=c1[nH]nc(-c2cc(-c3ccsc3)n[nH]2)n1-c1ccccc1`, the activity change, negative = inhibition was -4.32%. For `COc1ccc(CCNC(=O)c2cn(C)c3ccc(S(=O)(=O)N(C)C4CCCCC4)cc3c2=O)cc1OC`, the activity change, negative = inhibition is -10.4%.

With `CCn1cc(C(=O)N2CCN(c3cc(Cl)ccc3C)CC2)c(=O)c2cc(S(=O)(=O)N3CCCC3)ccc21`, the activity change, negative = inhibition was -1.04%.

As for `CCOc1ccc(S(=O)(=O)c2cn(Cc3ccccc3)c3ccc(OCC)cc3c2=O)cc1`, the activity change, negative = inhibition was -11.7%. As to `CCc1nnc(NC(=O)c2ccco2)s1`, the activity change, negative = inhibition is 0.195%. Consider `CCOC(=O)c1cc(-c2ccccc2)n(-c2cccc(C(=O)Nc3cc(OC)cc(OC)c3)c2)c1C`, for which the activity change, negative = inhibition is -10.5%. On to `CCOc1ccc(NS(=O)(=O)c2ccc(N)cc2)nn1`, for which the activity change, negative = inhibition was 9.63%.

As to `O=C(c1ccc(F)cc1)N1CCCC(c2nc(-c3cccs3)no2)C1` (stereo unspecified), the activity change, negative = inhibition is 2.8%. With `C#CCOc1ccc(/C=C2/C(=O)ON=C2C)cc1OCC` the figure was -2.39%; with `OCCN(Cc1ccccc1)Cc1ccc(Cl)cc1`, -15.6%. Regarding `CC(C)c1ccc(NC(=O)Cn2nnc(C(=O)NCCc3ccccc3)c2N)cc1`, the activity change, negative = inhibition is 7.65%. With `COC(=O)c1ccc(NCc2cc(O)ccc2O)cc1` the figure was -28.1%. The value for `COC(=O)c1nc(Cl)c(Cl)nc1N` was -98.8% (active).

Consider `Cc1nnnn1/C(=C\c1ccccc1)C(=O)OCC(=O)N1CC2(C)CC1CC(C)(C)C2` (stereo unspecified), for which the activity change, negative = inhibition is -62.1% (active). Take `COc1ccccc1C(=O)NCC(=O)OCC(=O)Nc1nnc(-c2ccccc2)o1`: the activity change, negative = inhibition is -0.478%.

Consider `COc1ccc(N2CCN(C(=O)C3CCCN(C(=O)c4cc5sccc5n4C)C3)CC2)cc1` (stereo unspecified), for which the activity change, negative = inhibition is -23.3%.

As for `O=C(N/N=C/C=C/c1ccco1)c1cccs1`, the activity change, negative = inhibition is -79.6% (active). As to `Cc1c(C)n(Cc2ccc(Cl)cc2)c2ccc(C(=O)N3CCN(c4ccccc4F)CC3)cc12`, the activity change, negative = inhibition is -18.8%. As for `COc1ccc(Cn2ccnc2SCC(=O)Nc2ccc3c(c2)OCO3)cc1`, the activity change, negative = inhibition was -2.29%. Take `S=c1[nH]nc(-c2cc(-c3ccccc3)n[nH]2)n1/N=C/c1c2ccccc2cc2ccccc12`: the activity change, negative = inhibition is -78.7% (active). Consider `Cc1cccc(N2CCN(c3c(CN4CCCC4)c(=O)oc4ccccc34)CC2)c1C`, for which the activity change, negative = inhibition was -2.93%. Take `COc1ccc(C2Sc3ccccc3NC3=C2C(=O)c2ccccc23)c(OC)c1OC` (stereo unspecified): the activity change, negative = inhibition is 3.16%. `Cc1cc(C)cc(NC(=O)Cn2nc(N3CCN(c4ccccc4)CC3)ccc2=O)c1`: the activity change, negative = inhibition was -7.03%. For the molecule `CC(=O)N/N=C(\C)c1ccc(Br)cc1Br`, the activity change, negative = inhibition was 3.93%. As for `Cc1ccccc1-n1nnc2c(=O)oc3ccccc3c21`, the activity change, negative = inhibition is -91.4% (active). Turning to `CC(C)Cn1c(=O)c2ccccc2n2c(-c3cccc(Cl)c3)nnc12`, the activity change, negative = inhibition is -13.9%. As for `O=C(Nc1nc2c(s1)CCCC2)c1ccccc1F`, the activity change, negative = inhibition is -33.1%.

On to `O=c1c(=O)n(Cc2c(F)cccc2Cl)ccn1Cc1ccccc1`, for which the activity change, negative = inhibition was -0.809%. For the molecule `O=C(CN1CCOCC1)Nc1cccc([N+](=O)[O-])c1`, the activity change, negative = inhibition is -13.2%. Regarding `COc1ccc(C(=O)NCC(c2ccc(N(C)C)cc2)N2CCc3ccccc32)c(OC)c1` (stereo unspecified), the activity change, negative = inhibition was -11.3%. Turning to `Cc1ccnc(SCC(N)=O)n1`, the activity change, negative = inhibition is -83.8% (active). For the molecule `Cc1ccn2c(-c3csc(Nc4ccc(C(=O)O)cc4)n3)c(C)nc2c1`, the activity change, negative = inhibition was 6.41%. The value for `COc1ccc(N2CCN(C(=O)CNC(=O)c3ccc(Br)o3)CC2)cc1` was -3.36%. As for `COc1ccccc1Nc1c2c(nc3ccc(NC(=O)/C=C/c4cc(OC)c(OC)c(OC)c4)cc13)CCCC2`, the activity change, negative = inhibition was 5.51%. Take `Cc1cccc(N2CCN(C3=C(c4ccccc4)C(=O)c4ccccc43)CC2)c1C`: the activity change, negative = inhibition was -0.811%. Consider `COc1ccc(NC(=O)N2CCCC(c3nc(-c4ccc(F)cc4)no3)C2)cc1` (stereo unspecified), for which the activity change, negative = inhibition was 2.56%. Regarding `O=C(NNC(=O)c1ccco1)Nc1ccccc1`, the activity change, negative = inhibition was -5.56%.
